# High-throughput results deposited in PubChem by several laboratories.
# CCHF vOTU inh-1: blocks the CCHF virus ovarian tumor domain protease; inhibition, % at 11.5 µM; CCHFV vOTU protease, Pep-AMC fluorescence; hit rate 0.55% among 370,000; AID 651958; note: 0% = vehicle wells with enzyme and 100% = no enzyme wells
# Yp Topo-I inh: Y. pestis Topo-I inhibition via cleavage products; activity, % at 10 µM; Y. pestis Topo-I cleavage product accumulation, plate reader; hit rate 0.064% among 360,000; in the data active = activity above about 50%, passing the limit was not always enough
# PrPC TRFRET: cell surface PrPC inhibition, primary TR-FRET screen | AID 720596 | hit rate 0.43% among 370,000 | inhibition, % at 13.8 µM | TR-FRET read-out | P04156; in the data active = inhibition above about 24%; note: 0% = median of the test wells and 100% = reference compound wells
# BH1578 lux ind: induces V. cholerae light production without autoinducers | V. cholerae BH1578 lux reporter, luminescence, 6 h | activation, % at 18.7 µM | hit rate 0.16% among 350,000; in the data active = activation mostly above about 9.7%, no sharp cut-off
# CCHF vOTU inh-2: confirmation of CCHF virus vOTU protease inhibitors; shares compounds with CCHF vOTU inh-1; inhibition, % at 11.5 µM; Recombinant CCHFV vOTU, Pep-AMC fluorescence; hit rate 17% among 1,900
# * = called active by the depositor; i = inactive; . = no result shown. Shown are actives, neighbours in structure and some others; about 1.1% of the full set was active somewhere. Cut-off read from the data, not from the text of the source, unless noted: active = inhibition above about 30%; inactive = the rest.
SMILES,CCHF vOTU inh-1,Yp Topo-I inh,PrPC TRFRET,BH1578 lux ind,CCHF vOTU inh-2
Cc1ccc(CNc2ccc(O)cc2)cc1,63*,-18,-14,-10,72*
CC(C)CC(CC(C)C)=NNC(=O)c1ccc2c(c1)OCO2,1,5,8,i,.
CCOc1ccc(/C=C/C(=O)Nc2ccccc2C(F)(F)F)cc1,30*,-4,1,0,-13
COc1ccccc1-c1sc2cc3c(cc2c1-c1ccc(O)cc1)OCO3,30*,-16,2,0,-2
CC(C)(C)NC(=O)C(c1ccncc1)N(C(=O)Cn1nnc(-c2ccc(F)cc2)n1)c1ccc(F)cc1 (stereo not drawn),19,5,2,i,.
Cc1cccc(-c2onc3ccc(C(=O)/C=C/N(C)C)cc23)c1,33*,14,4,i,-16
O=C(COc1ccc2ccccc2c1)NNC(=O)c1cccs1,-10,-2,8,0,.
COc1ccccc1NC(=O)O/N=C(\N)c1ccccc1,-9,5,7,i,.
O=C1CCCC(O)=C1C(C#Cc1ccccc1)C1=C(O)CCCC1=O,.,9,.,i,.
CC(O)c1nc2ccccc2n1CC(=O)N1CCN(c2ccccc2)CC1 (stereo not drawn),14,13,9,0,.
CCOC(=O)C1(C)CCCN(C(=O)c2ccc3snnc3c2)C1 (stereo not drawn),4,-6,-3,0,.
O=C1c2ccccc2C(=O)N1CC1=NCCc2ccccc21,39*,-1,-2,0,-15
CN1/C(=C\C(=S)NC(=O)c2ccc([N+](=O)[O-])cc2)C(C)(C)c2ccccc21,-11,-9,5,0,.
Nc1nc(SCc2nc3scc(-c4cccs4)c3c(=O)[nH]2)n[nH]1,7,1,-7,i,.
Cc1nnc(N/N=C/c2ccc(-c3ccccc3F)o2)n1N,79*,-1,-17,-1,5
CCC(=O)Nc1nnc(SCc2cccc(F)c2)s1,5,6,1,0,.
CCc1nnc(N/N=C/c2ccc(-c3ccc([N+](=O)[O-])cc3)o2)n1N,65*,-13,-41,0,4
COc1ccccc1Cc1c(-c2ccc(OC)c(OC)c2)nc2c(C)cc(Br)cn12,1,.,3,.,.
O=C(O)/C=C/c1ccc(S(=O)(=O)Nc2ccc3[nH]c(=O)[nH]c3c2)cc1,33*,0,-6,i,-4
CCCCCCn1c(=O)n2n(c1=O)[C@@H]1CN(S(=O)(=O)c3ccc(C)cc3)C[C@]1(O)[C@@H](OC(=O)NCc1ccc(OC)c(OC)c1)C2,43*,5,0,0,-9
COc1ccc(OC)c(/C=C2\SC(=S)N(NS(=O)(=O)c3ccc(C)cc3)C2=O)c1,33*,10,-7,i,8
COc1ccc(N(C)S(=O)(=O)c2cccc(C(=O)NC3CCCC3)c2)cc1,15,10,14,-2,.
Cc1cc(/C=C(\C#N)C(=O)O)c(C)n1CCC(C)C,30*,-2,-3,0,4
CCCCCCCCN1C(=O)[C@H](CC(=O)NCc2cccs2)C[C@@]2(C(=O)OCC)CCCC=C12,31*,.,5,.,14
Cc1cc(C(=O)c2ccccc2)c(NC(=O)CCl)s1,32*,5,-11,0,-1
SMILES,CCHF vOTU inh-1,Yp Topo-I inh,PrPC TRFRET,BH1578 lux ind,CCHF vOTU inh-2
CCC(COC)Oc1cc(NCc2ccccc2)c2ncn(C(C)C)c2c1 (stereo not drawn),70*,6,-21,-5,69*
Cc1ccc(N/C(N)=N/c2nc3c(c(=O)[nH]2)CCCC3)c(C)c1,8,13,-1,0,.
CCCCc1nnc(NC(=O)C2=COCCO2)s1,33*,4,5,i,-17
O=C(c1ccccc1)N1CCN(c2ccc([N+](=O)[O-])c(NCc3cccnc3)c2)CC1,12,16,-38,-1,.
C=CCNc1sc(C(=O)c2ccc(Br)s2)c(N)c1C#N,18,44,-15,0,.
CC(=O)Nc1ccc(NC2=C(Cl)C(=O)c3ccccc3C2=O)cc1,2,.,-16,.,.
Cn1c2ccccc2c2cc(/C=C(\NC(=O)c3ccccc3)C(=O)O)ccc21,30*,-6,3,i,-6
COC(=O)[C@]12C[C@H](CC(=O)N3CCC(c4ccccc4)CC3)C(=O)N(Cc3ccc4c(c3)OCO4)C1=C[C@H](C(C)(C)C)O[C@@H]2C,30*,.,8,.,-3
CC1(C)CC(=O)N(c2cccc(C(F)(F)F)c2)C(=O)C1,-13,3,-4,i,.
CCCCCCSc1nsc(NC(=O)CCC)n1,5,-1,5,0,.
